Bioassay records deposited in PubChem by National Center for Advancing Translational Sciences (NCATS).
Sampled rows, rich in hits. Any-hit rate of the full collection: about 11%.
HEK cytotox: kills HEK 293 cells. HEK 293 viability, ATP luminescence (CellTiter-Glo), 48-72 h. Potency, µM (titrated, usually from 115 µM), actives largely listed as inhibitors. actives 6.6% (n = 94,000); further: nearly all actives have a fitted effect of over 60% in size
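Pintool-delivered compounds were incubated with HEK 293 cells (250 cells/well) at 37 degree Celsius for 48 or 72 hr. ATP-dependent luminescence (CellTiter-Glo) then reported remaining viable cells.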
Luciferase inh: inhibitors of firefly (Photinus pyralis) luciferase; P08659; purified P. pyralis luciferase, luminescence, biochemical; Potency, µM (titrated, usually from 115 µM), actives largely listed as inhibitors; actives 2.5% (n = 76,000); further: nearly all actives have a fitted effect of over 65% in size
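Biochemical qHTS: compound (6-point titration) added to 10uM D-luciferin plus 10uM ATP in Tris acetate pH 7.5 buffer with Mg, Tween-20 and BSA, then purified enzyme at 10nM; light output imaged.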
3T3 cytotox: kills NIH 3T3 cells; NIH 3T3 viability, CellTiter-Glo ATP luminescence, 48-72 h; Potency, µM (titrated, usually from 96.7 µM), actives largely listed as inhibitors; actives 4.3% (n = 94,000); further: nearly all actives have a fitted effect of over 55% in size
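Viability of NIH 3T3 cells after 48 or 72 hr compound treatment at 37 °C was assessed by CellTiter-Glo, with luminescence imaged following a 10 min room-temperature step.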
hNpr1 antagonist: blocks ANP-stimulated signaling of human Npr1 receptor; HEK293 hNpr1 GloSensor cGMP, ANP-stimulated luminescence; Potency, µM (highest dose often 46.3 µM), usual class: inhibitors; actives 1.6% (n = 76,000); calls by dose curve; further: nearly all actives have a fitted effect of over 60% in size
Target sequence (P16066 whole entry, looked up): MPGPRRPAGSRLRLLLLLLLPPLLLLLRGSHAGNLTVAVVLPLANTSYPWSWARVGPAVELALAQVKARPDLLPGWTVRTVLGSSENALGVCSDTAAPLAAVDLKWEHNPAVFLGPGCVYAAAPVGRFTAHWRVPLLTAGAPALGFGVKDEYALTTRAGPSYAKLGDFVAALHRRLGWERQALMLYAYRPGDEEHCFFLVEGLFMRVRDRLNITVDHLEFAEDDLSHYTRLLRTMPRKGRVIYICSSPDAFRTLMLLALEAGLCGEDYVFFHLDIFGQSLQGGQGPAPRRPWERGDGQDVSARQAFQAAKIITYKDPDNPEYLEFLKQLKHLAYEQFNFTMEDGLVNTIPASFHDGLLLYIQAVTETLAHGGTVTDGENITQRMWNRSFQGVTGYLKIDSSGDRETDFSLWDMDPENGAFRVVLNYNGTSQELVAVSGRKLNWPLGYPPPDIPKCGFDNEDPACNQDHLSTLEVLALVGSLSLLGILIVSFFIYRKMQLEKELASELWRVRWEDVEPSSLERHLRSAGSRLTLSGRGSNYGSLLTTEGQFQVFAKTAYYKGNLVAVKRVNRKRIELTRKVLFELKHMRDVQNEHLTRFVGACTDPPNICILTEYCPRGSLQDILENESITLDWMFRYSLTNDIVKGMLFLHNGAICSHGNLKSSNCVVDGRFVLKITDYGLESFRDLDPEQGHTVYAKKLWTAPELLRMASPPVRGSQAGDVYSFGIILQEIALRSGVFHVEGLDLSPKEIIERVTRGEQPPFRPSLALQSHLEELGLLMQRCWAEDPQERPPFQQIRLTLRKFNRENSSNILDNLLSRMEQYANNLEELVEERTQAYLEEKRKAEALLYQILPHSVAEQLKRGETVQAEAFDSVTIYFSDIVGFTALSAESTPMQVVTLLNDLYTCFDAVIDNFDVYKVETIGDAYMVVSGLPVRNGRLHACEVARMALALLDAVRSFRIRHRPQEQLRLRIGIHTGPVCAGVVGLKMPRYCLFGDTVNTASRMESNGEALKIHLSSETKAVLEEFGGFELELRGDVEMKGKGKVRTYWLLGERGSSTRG
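Compound pre-incubated 30 min at room temperature on GloSensor-loaded HEK293 cells stably carrying hNpr1 and the pGS-40F cGMP biosensor. Stimulation uses hNppA at 0.1 nM final; luminescence is taken at baseline and 20 min post-agonist.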
Large screens that a line does not name were inactive. Unless noted, the call rests on the fitted dose curve; in most records, active means well fitted curve in the direction sought with a large enough effect; inconclusive means small, poorly fitted or top-dose-only effect, or another doubt; inactive means no such curve, though single readings can be large; an effect the other way counts as inactive or inconclusive.

CCCCCC(=O)N1CC(=O)N(CCCc2ccccc2)CC(O)C1 (centres undefined)	HEK cytotox inconclusive (no result: Luciferase inh, hNpr1 antagonist)
CC(C)c1nc2c(NC(=O)c3cccc(Br)c3)cccn2n1	HEK cytotox inconclusive
COc1cccc(C(=O)N(C)Cc2ccc(-c3ccccc3)cc2)c1	HEK cytotox 71µM, 3T3 cytotox inconclusive
CC1=C[C@@H](CN2CCN(c3ccc(F)cc3)CC2)[C@H](C(C)C)C[C@H]1Cc1nnc(-c2cncn2C)o1	HEK cytotox 22µM, 3T3 cytotox inconclusive
COCCN1C(=O)[C@@H]2C[C@@H](CN2Cc2ccccc2Cl)Oc2ccccc21	HEK cytotox inconclusive, 3T3 cytotox inconclusive
COc1ccc(CN2CCC[C@H]2c2nc(-c3cncnc3N)no2)c(O)c1	none
N#Cc1ccc(CN2CCc3ncc(C(=O)NCCOc4ccccc4)n3CC2)cc1	HEK cytotox 71µM, 3T3 cytotox inconclusive, hNpr1 antagonist inconclusive
CCn1ccc(C(=O)N2CCC3(CC2)c2[nH]c4ccc(OC)cc4c2CCN3C)n1	none
CC(C)c1ccc(CN2CCc3ncc(C(=O)Nc4ccccc4)n3CC2)cc1	HEK cytotox 32µM, 3T3 cytotox 28µM
CC(C)C[C@@H]1N[C@H](C(=O)NCc2ccccn2)Cc2c[nH]c3cccc1c23	HEK cytotox 28µM, 3T3 cytotox inconclusive
COCC(=O)Nc1ccc([C@@H](O)[C@H]2COCC(=O)N2)cc1	none
Cc1ccsc1C(=O)Nc1ccc(-c2nnc3n2CCCC3)cc1	Luciferase inh 35µM, 3T3 cytotox inconclusive
CCCN1C(=O)Cc2cc(C(=O)N3CCN(c4ccccc4Cl)CC3)ccc21	HEK cytotox inconclusive, 3T3 cytotox inconclusive
O=C(c1ccc(F)cc1)N1CCc2nc(C3CC3)nc(-c3ccc(Cl)cc3)c2C1	HEK cytotox inconclusive, 3T3 cytotox inconclusive
COc1ccc(C(=O)Nc2ccc([C@H]3OCC(=O)N(Cc4ccncc4)[C@@H]3CO)cc2)cc1OC	3T3 cytotox 89µM
COc1cccc(C2Cn3nnc(-c4nc(-c5cccc(C)c5)no4)c3CO2)c1 (centres undefined)	none
Cc1ccc(-c2cc(C(=O)NCCCc3ccccc3)c3cnn(C)c3n2)cc1	none (no result: Luciferase inh, hNpr1 antagonist)
COc1ccc(CC(=O)NC2CCN(C(=O)c3ccc(-c4cccc(OC)c4)cc3)CC2)cc1	HEK cytotox 44.7µM, 3T3 cytotox 35.5µM (no result: Luciferase inh, hNpr1 antagonist)
CNC(=O)c1cc(C)nc2onc(C3CCCN3C(=O)C3CC3)c12 (centres undefined)	none (no result: Luciferase inh, hNpr1 antagonist)
CCOc1ccccc1NC(=O)N1CCC(c2cc(-c3cccc(OC)c3)n[nH]2)CC1	HEK cytotox inconclusive, 3T3 cytotox 35µM
CCOc1ccccc1C(=O)Nc1cccc(-c2nnc3n2CCCC3)c1	HEK cytotox inconclusive, 3T3 cytotox 40µM
O=C(Nc1nn(-c2cccc(F)c2)c2cccc(N3CCOC3=O)c12)C1CCC1	none
O=C(c1ccn[nH]1)N1CCC(c2nc(CCOc3ccc(F)cc3)no2)C1 (centres undefined)	none
COc1ccc(-c2cc(N3CCCC(NC(=O)c4ccc(C)cc4)C3)n[nH]2)cc1 (centres undefined)	HEK cytotox inconclusive, Luciferase inh inconclusive, 3T3 cytotox inconclusive
Cc1ccc([S+](=O)([O-])NC2CCN(Cc3ccc(-c4ccsc4)cc3)C2)cc1 (centres undefined)	HEK cytotox 45µM, 3T3 cytotox inconclusive (no result: Luciferase inh, hNpr1 antagonist)
COc1ccc(C(=O)N[C@H]2C[C@@H](c3nc(-c4cncnc4)no3)N(C)C2)cc1	Luciferase inh inconclusive
O=C(COc1ccc(Cl)cc1)N1CCN(c2cc(-c3cccs3)[nH]n2)CC1	HEK cytotox inconclusive, 3T3 cytotox 22µM
Cc1nn(-c2ccccc2)c2c1C(C1CC1)N(C1CN(C(=O)NC(C)(C)c3ccccc3)C1)C2=O (centres undefined)	HEK cytotox inconclusive, 3T3 cytotox 14µM (no result: Luciferase inh, hNpr1 antagonist)
Cc1cccc(CNC(=O)Cc2ccc(N(Cc3ccccc3)C(=O)c3ccco3)cc2)c1	HEK cytotox inconclusive, 3T3 cytotox 44.7µM
O=C1NC(=NC2CCCCC2)C2(CCCN(CC3CCCCC3)C2)N1c1cc(F)cc(F)c1 (centres undefined)	HEK cytotox inconclusive, 3T3 cytotox 28µM (no result: Luciferase inh, hNpr1 antagonist)
